Results as given in ChEMBL document CHEMBL3988442, “University of Dundee, Small-Polar-MMV Screening Library” (2021).
In all, about 48,000 compounds went through this assay and about 13,000 (27%) showed an effect of 50% or more. The list shows a part of the results.

Test system: Wolbachia pipientis
Assay: Anti-Wolbachia Cell-Based Screen
Type: functional
Parameters: scale not given: in the data most compounds retested in dose-response had high values
Conditions: 5 µM

Compound | Percent Effect [%]
Cc1cc(C[S+]([O-])CC(=O)NCc2ccccc2)no1 (centres undefined) | 111.1
CC(c1ccco1)N(C(=O)c1cccc(C#N)c1)C1CC1 (centres undefined) | -7.767
CC(=O)NC1CCCN(c2nc3ccccc3cc2CO)C1 (centres undefined) | 8.297
CNS(=O)(=O)Cc1cccc(CNc2ccc(C#N)cn2)c1 | 5.411
Cc1nn(-c2ccccn2)c(C)c1[C@@H]1C=C[C@@H](NC(=O)CCC(=O)O)C1 | -2.847
CCOCc1cnc2n1CCN(C(=O)Cc1cccs1)C2C (centres undefined) | 1.059
CC(C)C(=O)Nc1cc(C(C)(C)C)nn1-c1ccccn1 | 3.907
Cc1cc(C)nc(NC2CCC(=O)N(C)C2)n1 (centres undefined) | -12.68
Cc1ccc(CC(=O)NC(C)C(=O)N2CCS(=O)(=O)CC2)cc1 (centres undefined) | -13.94
Cc1ccc(-c2nccn2-c2ccc(OC3CCN(C)CC3)cc2)o1 | 109.9
CS(=O)(=O)NCCC(=O)N1Cc2cnc(-c3ccccc3)nc2C1 | 16.59
CCCS(=O)(=O)N1CCN(c2cc(-n3cnc(C)c3C)nc(C)n2)CC1 | 2.706
O=C(Nc1ccccc1OCc1ccccn1)NC1CCOCC1 | 8.72
CCc1ccc(C(COC)NC(=O)c2ccc(O)nc2)o1 (centres undefined) | -6.31
CCOCCCNC(=O)c1cc(C)nc(N2CCCC2)n1 | 24.14
Cc1ccc(N2CCCC3(CCN(C(=O)CC(F)(F)F)C3)C2)nn1 (centres undefined) | -9.607
CCc1c(C(=O)N2CCN(c3ncccn3)CC2)cnn1C(C)(C)C | 6.599
O=C1O[C@@H]2CN(Cc3ccccn3)C[C@@H]2N1CCCc1ccc(F)cc1 | 2.234
Cc1c[nH]c(CN2CCOC(c3ccc(Cl)cc3)C2)c(C)c1=O (centres undefined) | 100.9
Cc1cc(C)c(C(=O)NC(CN2CCCC2)c2ccccc2)c(=O)[nH]1 (centres undefined) | 1.71
CCCS(=O)(=O)NC(C)c1cccc(-n2cccn2)c1 (centres undefined) | -8.996
Cc1nc(-c2ccccc2)sc1CSC(C)C(N)=O (centres undefined) | -3.877
CCC(C)NC(=O)CS(=O)(=O)Cc1cc(Cl)ccc1OC (centres undefined) | 28.04
CN1CC=C(CCN(C)C(=O)CCc2ccccc2)CC1 | 90.24
CC1CCc2nc(O)c(C(=O)NCc3ccccc3F)cc2C1 (centres undefined) | -2.667

Compound | Percent Effect [%]
Cc1cc(NC(=O)CNc2ccc(Br)cc2F)on1 | -13.69
CN(CC(=O)N1CCc2[nH]c3ccc(F)cc3c2C1)CC1OCCO1 | 90.48
COc1ccc([C@@H]2CN(C(=O)CCC(F)(F)F)C[C@H]2NC(C)=O)cc1 | 11.36
OC(CNC1CCOCC1)c1cccc(OCc2ccccc2)c1 (centres undefined) | 100.2
CN1CCCc2cc(CNC(=O)c3ccc(NC4CC4)nc3)ccc21 | -0.6873
N#Cc1ccnc(N2CCN(C(=O)c3ccc4c(c3)CCO4)CC2)c1 | 2.896
Cc1cc(=O)[nH]c(=O)n1Cc1ccccc1 | -6.606
COc1ccc(C2C3=C(COC3=O)Nc3[nH]nc(C)c32)cc1OC (centres undefined) | 3.297
COc1cc2cc3c(nc2cc1OC)OCCN(Cc1cccs1)C3 | 120.6
c1cnc(-c2nc(CN3CCCC(Cn4cncn4)C3)cs2)nc1 (centres undefined) | 1.551
CCc1cnc(N2C[C@H]3C[C@H](C(=O)N(C)C)[C@@H](C2)O3)nc1 | -23.08
CN(C)CCCC(=O)N1C[C@H]2CC[C@@H]1CN(Cc1ccccc1)C2 | -3.863
CC1CC2(CCN(C(=O)c3csnn3)CC2)c2ccccc21 (centres undefined) | 10.92
COc1cccc(CC(=O)NCc2cnc(C)nc2C2CCCN2C)c1 (centres undefined) | 116.5
CCN1CCC2(CC1)CC(COC)N(Cc1csc(C)n1)C2.O=C(O)C(F)(F)F.O=C(O)C(F)(F)F (centres undefined) | 21.22
O=C(CCCn1cncn1)N1CCC2(CCCN(CC3CC3)C2=O)C1 (centres undefined) | 15.06
Cc1nc(CNC(=O)NCc2cccnc2N(C)C)cs1 | 95.24
CC(=O)NCCCNCc1ccc(Cl)c2cccnc12 | -6.459
CC(O)CC(C)(C)CNC(=O)NCc1cccc(-n2ccnc2)c1 (centres undefined) | 13.1
CC(C)(O)CN1CCN(C(=O)c2cccc3[nH]ncc23)CC1 | 5.71
COc1cccc(/C=C/CCN2CCC(C(=O)N3CCCC3)CC2)c1 | -5.123
Cc1ccc(N2CC3(COCCN(Cc4ccccn4)C3)OCC2=O)s1.O=C(O)C(F)(F)F.O=C(O)C(F)(F)F (centres undefined) | -3.574
Cn1ccc(C(=O)N2CCC(Cc3cccc4ncccc34)C2)n1 (centres undefined) | 142.2
Cc1nn(C)c(C)c1NC(=O)CN1CCOC(Cn2cccn2)C1 (centres undefined) | -5.215
